Measurements reported in the supplement of paper PMC11732987, “Enantioselective OTUD7B fragment discovery through chemoproteomics screening and high-throughput optimisation” (Communications Chemistry, 2025).
A number with no mark means an inactive call.

Key:
Experiment in all cases: log2 ratio of Biotin-Ahx-Ub-VS probe labelling (fragment/DMSO); higher = less target engagement (more negative = stronger competition), active = hit call of the paper (q ≤ 0.05, log2 ratio ≤ -1)
Conditions in all cases: compound concentration: 200 uM; treatment time: 3 h
[1] = biological target: T1, ALG13 (UniProt Q9NP73)
T1 sequence (whole entry): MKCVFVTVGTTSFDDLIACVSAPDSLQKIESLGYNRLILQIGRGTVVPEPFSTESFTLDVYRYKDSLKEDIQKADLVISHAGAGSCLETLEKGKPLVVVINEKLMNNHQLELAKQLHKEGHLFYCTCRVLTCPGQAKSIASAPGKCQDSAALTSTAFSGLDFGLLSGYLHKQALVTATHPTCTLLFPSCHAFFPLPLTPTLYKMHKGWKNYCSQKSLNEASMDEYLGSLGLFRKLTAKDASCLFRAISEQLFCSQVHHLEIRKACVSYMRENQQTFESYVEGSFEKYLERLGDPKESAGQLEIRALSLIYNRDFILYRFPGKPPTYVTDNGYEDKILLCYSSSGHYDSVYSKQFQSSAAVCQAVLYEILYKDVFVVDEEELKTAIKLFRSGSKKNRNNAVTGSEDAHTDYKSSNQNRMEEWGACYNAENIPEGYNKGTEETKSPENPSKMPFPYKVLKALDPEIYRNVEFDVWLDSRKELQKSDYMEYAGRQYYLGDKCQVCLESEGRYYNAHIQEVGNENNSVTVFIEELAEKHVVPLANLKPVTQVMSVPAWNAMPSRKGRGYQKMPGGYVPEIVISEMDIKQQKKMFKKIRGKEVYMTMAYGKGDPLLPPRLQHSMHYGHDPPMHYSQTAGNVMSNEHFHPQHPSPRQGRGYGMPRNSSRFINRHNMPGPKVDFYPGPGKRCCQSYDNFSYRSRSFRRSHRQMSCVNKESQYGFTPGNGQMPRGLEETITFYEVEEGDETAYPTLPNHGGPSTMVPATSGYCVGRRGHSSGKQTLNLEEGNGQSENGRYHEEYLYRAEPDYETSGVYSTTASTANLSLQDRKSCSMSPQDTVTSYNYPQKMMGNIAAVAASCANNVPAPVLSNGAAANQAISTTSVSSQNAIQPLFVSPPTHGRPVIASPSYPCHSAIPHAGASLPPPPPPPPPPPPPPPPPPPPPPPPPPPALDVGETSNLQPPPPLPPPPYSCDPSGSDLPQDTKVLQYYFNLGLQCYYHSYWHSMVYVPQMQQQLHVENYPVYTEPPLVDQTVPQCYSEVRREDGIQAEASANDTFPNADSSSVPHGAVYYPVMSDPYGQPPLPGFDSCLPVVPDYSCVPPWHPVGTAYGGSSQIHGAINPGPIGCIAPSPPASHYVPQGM
Method in brief: (§1)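 Labelling with Biotin-Ahx-Ub-VS (0.5 µM final, 1 h) followed a 3 h triplicate treatment of HEK293T lysate (495 µg per sample, Tris/CHAPS/IGEPAL buffer with protease inhibitors) with fragment at 200 µM or vehicle. Labelled DUBs were NeutrAvidin-enriched, digested with LysC and trypsin, and run by diaPASEF LC-MS/MS. The values, average log2 fragment/vehicle ratios by unpaired t-test, come from global-median-normalised Spectronaut label-free quantities. Proteins with ≥2 unique peptides were used.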

[2] = biological target: ATXN3 (UniProt P54252)
Method in brief: as §1

[3] = biological target: T2, BAP1 (UniProt Q92560)
T2 sequence (whole entry): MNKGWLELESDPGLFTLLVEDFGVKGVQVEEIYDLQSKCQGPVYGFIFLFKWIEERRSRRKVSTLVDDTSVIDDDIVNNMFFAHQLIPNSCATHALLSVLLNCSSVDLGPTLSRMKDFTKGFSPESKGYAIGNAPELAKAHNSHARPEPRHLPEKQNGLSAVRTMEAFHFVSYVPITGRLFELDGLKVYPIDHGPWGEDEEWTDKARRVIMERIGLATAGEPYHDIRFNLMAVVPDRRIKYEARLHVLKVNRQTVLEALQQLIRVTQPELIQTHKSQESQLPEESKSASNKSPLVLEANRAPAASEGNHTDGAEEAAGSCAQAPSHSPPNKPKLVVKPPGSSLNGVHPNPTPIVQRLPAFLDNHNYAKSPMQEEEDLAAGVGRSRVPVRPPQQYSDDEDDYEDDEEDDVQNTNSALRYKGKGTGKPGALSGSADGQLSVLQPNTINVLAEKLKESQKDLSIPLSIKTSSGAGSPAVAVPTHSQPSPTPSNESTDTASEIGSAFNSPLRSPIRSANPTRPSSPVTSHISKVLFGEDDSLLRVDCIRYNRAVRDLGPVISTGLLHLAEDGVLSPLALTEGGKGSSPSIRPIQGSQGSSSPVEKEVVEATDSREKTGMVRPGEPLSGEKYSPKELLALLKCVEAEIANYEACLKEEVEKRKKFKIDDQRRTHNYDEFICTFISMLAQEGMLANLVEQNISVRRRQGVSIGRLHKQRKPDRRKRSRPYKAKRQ
Method in brief: as §1

[4] = biological target: EIF3F (UniProt O00303)
Method in brief: as §1

[5] = biological target: EIF3H (UniProt O15372)
Method in brief: as §1

[6] = biological target: T3, FAM105A (UniProt Q9NUU6)
T3 sequence (whole entry): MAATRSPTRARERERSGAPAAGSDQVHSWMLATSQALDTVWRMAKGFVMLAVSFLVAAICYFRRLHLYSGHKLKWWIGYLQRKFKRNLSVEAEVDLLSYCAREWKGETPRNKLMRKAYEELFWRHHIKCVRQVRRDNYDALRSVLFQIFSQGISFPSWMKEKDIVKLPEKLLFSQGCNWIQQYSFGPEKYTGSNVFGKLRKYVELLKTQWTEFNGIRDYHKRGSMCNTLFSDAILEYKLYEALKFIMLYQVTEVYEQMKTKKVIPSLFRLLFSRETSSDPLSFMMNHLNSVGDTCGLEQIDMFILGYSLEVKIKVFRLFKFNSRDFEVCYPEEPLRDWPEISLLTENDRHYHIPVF
Method in brief: as §1

[7] = biological target: OTUB1 (UniProt Q96FW1)
Method in brief: as §1

[8] = biological target: T4, OTUD4 (UniProt Q01804)
T4 sequence (whole entry): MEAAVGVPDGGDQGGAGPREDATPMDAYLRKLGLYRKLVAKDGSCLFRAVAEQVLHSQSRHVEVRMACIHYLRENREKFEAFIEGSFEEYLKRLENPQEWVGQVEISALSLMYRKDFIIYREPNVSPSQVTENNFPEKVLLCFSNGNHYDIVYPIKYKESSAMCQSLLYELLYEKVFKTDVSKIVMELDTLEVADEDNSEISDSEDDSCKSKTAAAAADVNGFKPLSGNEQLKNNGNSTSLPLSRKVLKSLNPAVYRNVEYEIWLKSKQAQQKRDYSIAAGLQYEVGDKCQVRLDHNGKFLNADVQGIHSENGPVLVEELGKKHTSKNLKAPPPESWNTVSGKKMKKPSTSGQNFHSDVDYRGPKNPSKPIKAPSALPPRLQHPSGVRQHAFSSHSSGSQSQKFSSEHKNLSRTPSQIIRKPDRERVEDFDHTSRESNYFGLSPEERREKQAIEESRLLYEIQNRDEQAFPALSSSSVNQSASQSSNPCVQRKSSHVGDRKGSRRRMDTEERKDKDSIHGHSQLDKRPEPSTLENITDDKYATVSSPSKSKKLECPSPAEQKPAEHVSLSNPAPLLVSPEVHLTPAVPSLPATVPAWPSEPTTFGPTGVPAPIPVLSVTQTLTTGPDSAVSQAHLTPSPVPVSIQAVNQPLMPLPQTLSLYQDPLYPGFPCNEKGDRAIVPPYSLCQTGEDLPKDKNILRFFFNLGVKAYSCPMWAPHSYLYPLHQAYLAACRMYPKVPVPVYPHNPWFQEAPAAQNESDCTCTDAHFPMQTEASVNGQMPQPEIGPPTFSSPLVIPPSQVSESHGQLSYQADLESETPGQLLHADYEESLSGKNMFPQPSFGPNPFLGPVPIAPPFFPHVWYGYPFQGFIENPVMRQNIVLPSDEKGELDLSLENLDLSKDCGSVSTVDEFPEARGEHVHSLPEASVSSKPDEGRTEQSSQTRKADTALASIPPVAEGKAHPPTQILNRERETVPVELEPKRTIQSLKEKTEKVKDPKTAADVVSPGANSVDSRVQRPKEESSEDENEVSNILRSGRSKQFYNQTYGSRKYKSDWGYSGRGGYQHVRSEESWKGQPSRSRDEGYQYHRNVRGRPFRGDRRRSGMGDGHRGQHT
Method in brief: as §1

[9] = biological target: T5, OTUD5 (UniProt Q96G74)
T5 sequence (whole entry): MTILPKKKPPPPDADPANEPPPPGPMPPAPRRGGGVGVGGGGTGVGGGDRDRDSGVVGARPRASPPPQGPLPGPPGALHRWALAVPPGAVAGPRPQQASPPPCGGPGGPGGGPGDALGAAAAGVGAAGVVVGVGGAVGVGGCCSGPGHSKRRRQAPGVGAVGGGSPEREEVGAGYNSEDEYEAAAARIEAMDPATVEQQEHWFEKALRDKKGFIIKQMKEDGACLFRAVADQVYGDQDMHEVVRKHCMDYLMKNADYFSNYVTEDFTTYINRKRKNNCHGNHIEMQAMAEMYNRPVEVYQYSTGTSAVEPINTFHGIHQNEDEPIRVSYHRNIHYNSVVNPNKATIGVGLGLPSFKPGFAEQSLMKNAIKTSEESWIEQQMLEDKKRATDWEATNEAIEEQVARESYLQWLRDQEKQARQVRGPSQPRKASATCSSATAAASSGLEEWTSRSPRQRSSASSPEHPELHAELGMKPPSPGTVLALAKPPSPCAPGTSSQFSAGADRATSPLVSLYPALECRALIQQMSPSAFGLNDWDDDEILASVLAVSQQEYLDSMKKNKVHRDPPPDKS
Method in brief: as §1

ATXN3, sequence (P54252 whole entry): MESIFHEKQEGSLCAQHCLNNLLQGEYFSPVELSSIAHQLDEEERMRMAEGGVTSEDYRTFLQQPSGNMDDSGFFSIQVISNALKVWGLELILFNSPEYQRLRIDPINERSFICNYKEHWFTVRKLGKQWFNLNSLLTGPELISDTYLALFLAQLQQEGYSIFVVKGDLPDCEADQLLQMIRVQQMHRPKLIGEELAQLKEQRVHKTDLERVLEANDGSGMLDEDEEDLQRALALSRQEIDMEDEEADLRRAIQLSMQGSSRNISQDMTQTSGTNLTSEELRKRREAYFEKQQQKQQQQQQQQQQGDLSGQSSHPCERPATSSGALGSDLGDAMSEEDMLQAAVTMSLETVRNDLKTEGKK
OTUB1, sequence (Q96FW1 whole entry): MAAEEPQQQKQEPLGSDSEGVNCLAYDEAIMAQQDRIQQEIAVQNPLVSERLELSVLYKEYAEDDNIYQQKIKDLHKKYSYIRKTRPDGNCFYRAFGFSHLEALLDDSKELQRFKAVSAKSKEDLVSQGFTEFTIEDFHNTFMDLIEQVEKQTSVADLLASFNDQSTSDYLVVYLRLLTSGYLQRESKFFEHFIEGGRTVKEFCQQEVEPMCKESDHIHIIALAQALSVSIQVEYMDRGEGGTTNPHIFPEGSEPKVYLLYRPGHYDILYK
EIF3F, sequence (O00303 whole entry): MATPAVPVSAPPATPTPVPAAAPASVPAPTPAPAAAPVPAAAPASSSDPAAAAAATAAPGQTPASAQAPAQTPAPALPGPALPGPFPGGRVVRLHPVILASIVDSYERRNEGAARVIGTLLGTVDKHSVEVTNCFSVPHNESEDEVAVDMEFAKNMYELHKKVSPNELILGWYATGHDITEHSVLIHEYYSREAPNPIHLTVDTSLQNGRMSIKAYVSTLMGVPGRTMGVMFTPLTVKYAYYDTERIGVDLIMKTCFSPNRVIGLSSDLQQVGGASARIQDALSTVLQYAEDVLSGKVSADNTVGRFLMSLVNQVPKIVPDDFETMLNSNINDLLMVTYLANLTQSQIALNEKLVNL
EIF3H, sequence (O15372 whole entry): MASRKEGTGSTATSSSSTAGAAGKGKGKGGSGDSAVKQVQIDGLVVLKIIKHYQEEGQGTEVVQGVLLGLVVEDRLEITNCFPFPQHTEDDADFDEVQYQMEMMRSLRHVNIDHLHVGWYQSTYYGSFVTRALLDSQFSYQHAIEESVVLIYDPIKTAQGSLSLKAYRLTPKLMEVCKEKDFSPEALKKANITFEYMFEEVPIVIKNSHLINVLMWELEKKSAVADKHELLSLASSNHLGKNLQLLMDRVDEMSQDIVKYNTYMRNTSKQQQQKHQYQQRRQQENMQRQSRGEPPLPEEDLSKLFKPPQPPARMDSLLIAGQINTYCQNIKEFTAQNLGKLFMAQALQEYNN

Cc1ccc(C)c(Oc2ccc(CNC(=O)CCl)cn2)c1.Cl
log2 ratio of Biotin-Ahx-Ub-VS probe labelling [1]: -0.222
log2 ratio of Biotin-Ahx-Ub-VS probe labelling [2]: -0.48
log2 ratio of Biotin-Ahx-Ub-VS probe labelling [3]: -3.94 (active)
log2 ratio of Biotin-Ahx-Ub-VS probe labelling [4]: -0.169
log2 ratio of Biotin-Ahx-Ub-VS probe labelling [5]: 0.199
log2 ratio of Biotin-Ahx-Ub-VS probe labelling [6]: -0.149
log2 ratio of Biotin-Ahx-Ub-VS probe labelling [7]: 0.0499
log2 ratio of Biotin-Ahx-Ub-VS probe labelling [8]: -0.382
log2 ratio of Biotin-Ahx-Ub-VS probe labelling [9]: -0.697
